Reference: PubChem BioAssay (NCATS)
Values joined by “and” are separate entries in the source; they are usually repeats but may differ in a detail not shown here. Equal values may be shown once. Records with an inconclusive call do not appear. Active and inactive are the calls of the source. Unless noted, calls follow the shape of the dose curve; as a rule, active = well fitted curve in the direction sought with a large enough effect; inconclusive = small, poorly fitted or top-dose-only effect, or another doubt; inactive = no such curve, though single readings can be large; an effect the other way counts as inactive or inconclusive.

Tests used:
[1] = target: Cytochrome P450 2C9 (Homo sapiens) (UniProt P11712); assay: qHTS Assay for Inhibitors and Substrates of Cytochrome P450 2C9 (AID 883); also: potency is read from the fitted curve at half-maximal effect; nearly all actives have a fitted effect of over 60% in size
Chain of Cytochrome P450 2C9 (Homo sapiens) (P11712 whole entry, looked up): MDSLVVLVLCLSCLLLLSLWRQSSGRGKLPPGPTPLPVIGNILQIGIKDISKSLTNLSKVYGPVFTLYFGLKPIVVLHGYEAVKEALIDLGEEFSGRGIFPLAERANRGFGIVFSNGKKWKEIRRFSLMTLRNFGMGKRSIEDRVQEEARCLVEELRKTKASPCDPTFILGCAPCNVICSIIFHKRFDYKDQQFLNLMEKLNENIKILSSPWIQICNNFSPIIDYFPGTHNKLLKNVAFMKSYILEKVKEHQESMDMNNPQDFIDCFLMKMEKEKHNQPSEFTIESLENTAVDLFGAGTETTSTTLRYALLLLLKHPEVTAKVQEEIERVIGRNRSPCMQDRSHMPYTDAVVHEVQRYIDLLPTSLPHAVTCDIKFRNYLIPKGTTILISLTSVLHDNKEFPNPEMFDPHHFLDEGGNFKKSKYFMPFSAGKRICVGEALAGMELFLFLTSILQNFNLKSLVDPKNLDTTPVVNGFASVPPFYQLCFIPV
How it was run: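 Human CYP2C9 (10nM) hydroxylated Luciferin-H (100uM, at its KM) to luciferin in 25mM KPO4. Compound was preincubated 10 min at 37C, then NADPH regeneration started a 60 min reaction at 37C. Luminescence was read after detection reagent, normalized to 57uM sulphaphenazole.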

[2] = target: Cytochrome P450 3A4 (Homo sapiens) (UniProt P08684); assay: qHTS Assay for Inhibitors and Substrates of Cytochrome P450 3A4 (AID 884); also: potency is read from the fitted curve at half-maximal effect; nearly all actives have a fitted effect of over 50% in size
How it was run: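 Luminescent readout of luciferin produced by CYP3A4 (20 nM) dealkylation of Luciferin-PPXE, 25 uM (its KM). NADPH-driven reaction ran 60 min at RT after 10 min compound preincubation; data scaled to 57 uM ketoconazole as 100% inhibition.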

[3] = target: Cytochrome P450 2D6 (Homo sapiens) (UniProt P10635); assay: qHTS Assay for Inhibitors and Substrates of Cytochrome P450 2D6 (AID 891); also: potency is read from the fitted curve at half-maximal effect; nearly all actives have a fitted effect of over 60% in size
Chain of Cytochrome P450 2D6 (Homo sapiens) (P10635 whole entry, looked up): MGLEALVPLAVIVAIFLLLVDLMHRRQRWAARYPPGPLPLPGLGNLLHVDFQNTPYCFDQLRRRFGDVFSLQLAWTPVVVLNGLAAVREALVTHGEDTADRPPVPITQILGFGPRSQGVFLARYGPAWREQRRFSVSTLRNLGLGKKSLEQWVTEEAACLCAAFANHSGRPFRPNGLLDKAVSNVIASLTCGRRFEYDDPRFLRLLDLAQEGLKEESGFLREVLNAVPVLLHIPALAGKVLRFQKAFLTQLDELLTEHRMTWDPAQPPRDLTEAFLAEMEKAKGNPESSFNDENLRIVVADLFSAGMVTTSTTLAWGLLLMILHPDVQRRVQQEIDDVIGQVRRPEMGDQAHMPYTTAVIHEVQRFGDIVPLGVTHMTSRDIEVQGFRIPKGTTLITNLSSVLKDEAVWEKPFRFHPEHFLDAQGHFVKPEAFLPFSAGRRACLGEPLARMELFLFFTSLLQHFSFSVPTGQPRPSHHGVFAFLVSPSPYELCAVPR
How it was run: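 Luminescent read-out of luciferin formed by 5 nM human CYP2D6 demethylating 30 uM Luciferin-ME EGE (Km level) over 60 min at room temperature after NADPH regeneration addition. Data normalized to full inhibition by 1.43 uM quinidine.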

[4] = target: Cytochrome P450 2C19 (Homo sapiens) (UniProt P33261); assay: qHTS Assay for Inhibitors and Substrates of Cytochrome P450 2C19 (AID 899); also: potency is read from the fitted curve at half-maximal effect; nearly all actives have a fitted effect of over 60% in size
How it was run: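 Human CYP2C19 (5nM) with Luciferin-H EGE at 10uM (its KM) in 50mM KPO4 was preincubated with compound for 10 min at 37C. NADPH regeneration started a 60 min 37C reaction. Luciferin was read by luminescence, normalized to 57uM ketoconazole.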

[5] = qHTS Assay for Identification of Small Molecule Antagonists for Thrombopoietin (TPO) Signaling Pathway (AID 918); details: TPO-dependent cell signaling reporter, antagonist mode; also: potency is read from the fitted curve at half-maximal effect; nearly all actives have a fitted effect of over 60% in size
How it was run: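 Inhibition read as reduced luciferase luminescence after 24 h at 37 C in IL-3-deprived Ba/F3 cells carrying human TPO receptor and GPIIb-promoter reporter, stimulated with 26 pM TPO (final, its EC50) alongside compound.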

[6] = target: Alpha-galactosidase (Coffea arabica) (UniProt Q42656); assay: Counterscreen for Glucocerebrosidase Inhibitors: qHTS Assay for Coffee Bean alpha-Galactosidase at pH 4.5 (AID 957)
Chain of Alpha-galactosidase (Coffea arabica) (Q42656 whole entry, looked up): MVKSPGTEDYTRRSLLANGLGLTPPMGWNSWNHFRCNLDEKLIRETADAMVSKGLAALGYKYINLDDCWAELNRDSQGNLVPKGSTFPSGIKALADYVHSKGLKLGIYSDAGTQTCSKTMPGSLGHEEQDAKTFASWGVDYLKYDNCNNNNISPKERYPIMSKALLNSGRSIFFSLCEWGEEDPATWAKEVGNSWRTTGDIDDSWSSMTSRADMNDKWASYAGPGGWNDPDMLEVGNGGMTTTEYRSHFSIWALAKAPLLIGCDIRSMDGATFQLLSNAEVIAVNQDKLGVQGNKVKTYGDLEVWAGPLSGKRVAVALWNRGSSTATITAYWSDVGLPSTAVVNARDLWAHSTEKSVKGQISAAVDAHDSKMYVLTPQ
How it was run: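 Fluorogenic qHTS at pH 4.5 (citrate buffer with Tween-20): 2 nM enzyme, 80 uM 4-MU-alpha-galactoside substrate, compound titrated 0.7 nM to 77 uM, 20 min room temperature. Glycine/NaOH stop; 4-MU read Ex 365/Em 440; Hill-equation AC50 against no-enzyme and enzyme controls.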

[7] = target: Alpha-galactosidase (Coffea arabica) (UniProt Q42656); assay: Counterscreen for Glucocerebrosidase Inhibitors: qHTS Assay for Coffee Bean alpha-Galactosidase at pH 5.9 (AID 998)
How it was run: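 In 50 mM citric acid pH 5.9 with 0.005% Tween-20, coffee bean enzyme hydrolyses 80 uM 4-MU alpha-D-galactopyranoside over 20 min at RT. Activity is normalized to controls; AC50 comes from Hill-modelled concentration-response data.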

[8] = target: DNA repair nuclease/redox regulator APEX1 (Homo sapiens) (UniProt P27695); assay: qHTS Validation Assay for Inhibitors of the Human Apurinic/apyrimidinic Endonuclease 1 (APE1) (AID 1705; also: potency is read from the fitted curve at half-maximal effect)
Chain of DNA repair nuclease/redox regulator APEX1 (Homo sapiens) (P27695 whole entry, looked up): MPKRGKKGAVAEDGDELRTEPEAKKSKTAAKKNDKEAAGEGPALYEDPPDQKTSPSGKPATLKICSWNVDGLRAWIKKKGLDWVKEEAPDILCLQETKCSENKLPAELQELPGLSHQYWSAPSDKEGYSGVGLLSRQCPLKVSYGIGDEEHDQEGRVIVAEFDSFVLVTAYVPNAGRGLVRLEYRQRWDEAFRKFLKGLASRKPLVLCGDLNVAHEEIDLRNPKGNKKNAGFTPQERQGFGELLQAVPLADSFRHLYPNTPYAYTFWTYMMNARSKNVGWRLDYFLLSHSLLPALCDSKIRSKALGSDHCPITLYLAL
How it was run: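 qHTS, 1536-well. APE1 + cpd 15 min RT → 50 nM TAMRA/BHQ-2 THF-abasic dsDNA substrate → kinetic fluorescence, 3 reads/60 s; delta(read3−read1) = reaction progress. No-enzyme buffer = negative control.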

[9] = Counterscreen for APE1 Inhibitors: Fluorescent Dye Displacement Validation Assay (AID 1707); also: potency is read from the fitted curve at half-maximal effect
How it was run: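 Reaction mixture of 250 nM Thiazole Orange and 50 nM double-stranded abasic-site DNA was dispensed, compounds were pin-transferred, and fluorescence was read at endpoint (480 nm ex, 540 nm em). Reduced fluorescence indicated dye displacement by DNA binding.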

[10] = qHTS for differential inhibitors of proliferation of Plasmodium falciparum line 7G8 (AID 1815);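 also: potency is read from the fitted curve at half-maximal effect; parasite growth measured after three days of incubation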
[11] = qHTS for differential inhibitors of proliferation of Plasmodium falciparum line W2 (AID 1883); details: Potency: Plasmodium falciparum W2 proliferation inhibition;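 also: potency is read from the fitted curve at half-maximal effect; parasites grown with compound for 72 h before lysis and staining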
[12] = Validation screen for inhibitors of Lassa infection (AID 463096; calls by dose curve)
[13] = target: DNA polymerase III PolC-type (Bacillus subtilis (strain 168)) (UniProt P13267); assay: qHTS Validation Assay for the Inhibitors of DNA Replication in Gram-Positive Bacteria (AID 485295); also: potency is read from the fitted curve at half-maximal effect
Chain of DNA polymerase III PolC-type (Bacillus subtilis (strain 168)) (P13267 whole entry, looked up): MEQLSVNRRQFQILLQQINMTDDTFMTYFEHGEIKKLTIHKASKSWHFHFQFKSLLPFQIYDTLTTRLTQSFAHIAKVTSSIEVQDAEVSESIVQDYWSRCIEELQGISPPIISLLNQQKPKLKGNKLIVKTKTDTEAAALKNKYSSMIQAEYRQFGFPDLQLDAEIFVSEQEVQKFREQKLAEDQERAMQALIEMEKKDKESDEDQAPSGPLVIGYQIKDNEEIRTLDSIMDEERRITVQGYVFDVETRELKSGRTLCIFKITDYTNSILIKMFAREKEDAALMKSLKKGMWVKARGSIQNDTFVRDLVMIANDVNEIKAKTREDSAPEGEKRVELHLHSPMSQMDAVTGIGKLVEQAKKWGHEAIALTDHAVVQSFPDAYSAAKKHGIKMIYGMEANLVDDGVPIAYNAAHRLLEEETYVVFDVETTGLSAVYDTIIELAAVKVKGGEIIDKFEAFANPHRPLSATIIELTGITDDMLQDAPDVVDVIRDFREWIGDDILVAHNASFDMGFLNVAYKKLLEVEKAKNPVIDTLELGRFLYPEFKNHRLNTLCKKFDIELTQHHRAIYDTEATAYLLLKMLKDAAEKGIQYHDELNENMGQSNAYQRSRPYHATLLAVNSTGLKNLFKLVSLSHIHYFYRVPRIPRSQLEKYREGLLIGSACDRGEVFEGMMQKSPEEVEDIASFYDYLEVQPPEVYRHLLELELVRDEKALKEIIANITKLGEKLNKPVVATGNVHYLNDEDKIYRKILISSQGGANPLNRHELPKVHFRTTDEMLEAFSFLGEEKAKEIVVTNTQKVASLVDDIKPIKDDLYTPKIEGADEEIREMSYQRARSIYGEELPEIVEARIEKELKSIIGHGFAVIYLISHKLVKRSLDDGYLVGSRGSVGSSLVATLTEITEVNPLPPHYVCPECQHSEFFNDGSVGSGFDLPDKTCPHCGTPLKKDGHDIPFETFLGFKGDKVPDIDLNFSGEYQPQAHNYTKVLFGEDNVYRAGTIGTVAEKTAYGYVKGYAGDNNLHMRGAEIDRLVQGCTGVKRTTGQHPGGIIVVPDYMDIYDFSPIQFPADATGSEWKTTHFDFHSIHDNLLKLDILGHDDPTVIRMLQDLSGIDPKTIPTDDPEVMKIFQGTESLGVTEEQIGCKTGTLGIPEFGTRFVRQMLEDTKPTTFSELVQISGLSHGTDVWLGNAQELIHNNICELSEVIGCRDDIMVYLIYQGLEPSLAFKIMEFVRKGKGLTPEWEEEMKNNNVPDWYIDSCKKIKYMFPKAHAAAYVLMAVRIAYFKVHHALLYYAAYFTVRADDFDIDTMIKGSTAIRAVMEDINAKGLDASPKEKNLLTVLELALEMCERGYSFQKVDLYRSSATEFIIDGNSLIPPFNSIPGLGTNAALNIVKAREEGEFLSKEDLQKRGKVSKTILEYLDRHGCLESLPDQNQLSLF
How it was run: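 First, compound is mixed with the reconstituted replication complex and held at room temperature. Next, circular single-stranded M13Gori with nucleotides starts synthesis. Finally, PicoGreen in EDTA halts the reaction and stains double-stranded product for fluorescence reading.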

[14] = target: M-phase phosphoprotein 8 (Homo sapiens) (UniProt Q99549); assay: qHTS Validation Assay for Inhibitors for MPP8 Chromodomain Interactions with Methylated Histone Tails (AID 488949); also: potency is read from the fitted curve at half-maximal effect; nearly all actives have a fitted effect of over 55% in size
Chain of M-phase phosphoprotein 8 (Homo sapiens) (Q99549 whole entry, looked up): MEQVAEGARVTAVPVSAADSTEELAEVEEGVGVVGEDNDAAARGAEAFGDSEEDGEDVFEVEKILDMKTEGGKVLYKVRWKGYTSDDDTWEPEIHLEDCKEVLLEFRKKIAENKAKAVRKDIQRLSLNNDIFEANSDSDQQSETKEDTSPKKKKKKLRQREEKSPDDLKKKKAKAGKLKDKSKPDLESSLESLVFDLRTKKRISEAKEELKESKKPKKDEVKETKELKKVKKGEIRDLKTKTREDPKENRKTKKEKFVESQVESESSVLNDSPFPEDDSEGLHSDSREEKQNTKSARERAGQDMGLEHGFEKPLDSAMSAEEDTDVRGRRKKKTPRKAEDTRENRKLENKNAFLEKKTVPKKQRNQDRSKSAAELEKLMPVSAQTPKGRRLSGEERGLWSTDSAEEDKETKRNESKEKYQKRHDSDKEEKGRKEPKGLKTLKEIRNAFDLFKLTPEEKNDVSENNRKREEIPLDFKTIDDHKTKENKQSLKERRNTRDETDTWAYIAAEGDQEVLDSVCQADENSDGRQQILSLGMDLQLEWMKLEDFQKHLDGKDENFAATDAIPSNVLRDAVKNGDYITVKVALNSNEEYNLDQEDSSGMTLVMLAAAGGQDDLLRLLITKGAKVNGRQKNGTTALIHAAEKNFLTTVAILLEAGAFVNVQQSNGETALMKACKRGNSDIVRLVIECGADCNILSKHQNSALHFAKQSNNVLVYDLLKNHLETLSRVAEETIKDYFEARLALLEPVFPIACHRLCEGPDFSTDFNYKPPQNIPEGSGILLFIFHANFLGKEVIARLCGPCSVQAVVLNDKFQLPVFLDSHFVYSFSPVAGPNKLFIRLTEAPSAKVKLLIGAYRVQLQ
How it was run: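 50 nM MPP8 + 50 nM b-H3K9me3 peptide, PBS pH 7.4/0.01% Tween-20, 30 min RT; + cpd 30 min RT; + AlphaScreen donor/Ni-chelate acceptor beads 10 ug/mL final, 30 min dark; luminescence read.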

[15] = target: Chromobox protein homolog 1 (Homo sapiens) (UniProt P83916); assay: qHTS Validation Assay for Inhibitors of HP1-beta Chromodomain Interactions with Methylated Histone Tails (AID 488953); also: potency is read from the fitted curve at half-maximal effect; nearly all actives have a fitted effect of over 50% in size
How it was run: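 AlphaScreen proximity signal from streptavidin donor and nickel chelate acceptor beads (final 10 ug/mL) after 30 min dark incubation. Compounds had 30 min at room temperature with preformed complex of 50 nM HP1-beta and 50 nM b-H3(1-18)K9me3 in PBS pH 7.4 with 0.01% Tween-20.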

[16] = Inducers of the Endoplasmic Reticulum Stress Response (ERSR) in human glioma: Validation (AID 504836)
How it was run: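 Stably transfected U87-MG human glioma cells carrying a GRP78-based luminescent sensor were seeded at 1000 cells/well, pin-dosed with compounds and incubated 16 h. Luciferase reagent was then added, and end-point luminescence was read after 10 min at room temperature.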

[17] = qHTS assay for small molecule agonists of retinoid X receptor alpha signaling (AID 588544; calls by dose curve); details: HEK293T RXRa-UAS-bla, beta-lactamase reporter, 18 h; 530 nm emission
[18] = target: Retinoic acid receptor RXR-alpha (Homo sapiens) (UniProt P19793); assay: as above
Chain of Retinoic acid receptor RXR-alpha (Homo sapiens) (P19793 whole entry, looked up): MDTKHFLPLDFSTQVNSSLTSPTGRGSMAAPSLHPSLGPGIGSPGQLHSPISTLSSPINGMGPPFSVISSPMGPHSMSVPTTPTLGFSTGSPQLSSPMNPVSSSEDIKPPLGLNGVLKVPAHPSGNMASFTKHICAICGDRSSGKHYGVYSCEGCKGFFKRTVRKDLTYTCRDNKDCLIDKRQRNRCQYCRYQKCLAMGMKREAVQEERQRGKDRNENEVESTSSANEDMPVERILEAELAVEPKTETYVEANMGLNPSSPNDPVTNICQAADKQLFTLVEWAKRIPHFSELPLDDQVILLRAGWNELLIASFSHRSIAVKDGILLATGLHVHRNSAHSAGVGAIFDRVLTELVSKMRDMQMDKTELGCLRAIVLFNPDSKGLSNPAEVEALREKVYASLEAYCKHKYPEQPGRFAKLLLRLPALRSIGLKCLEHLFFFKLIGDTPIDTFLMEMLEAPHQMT

[19] = target: Voltage-gated inwardly rectifying potassium channel KCNH2 (Homo sapiens) (UniProt Q12809); assay: qHTS Assay for Small Molecule Inhibitors of the Human hERG Channel Activity (AID 588834);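 also: top concentration of the series differs between compounds; lower thallium flux fluorescence means stronger hERG block; nearly all actives have a fitted effect of over 50% in size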
How it was run: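 Step 1: BacMam hERG transduction of U2OS, 4 hrs RT. Step 2: overnight 37 °C, plate 2000 cells/well, 4 hr. Step 3: FluxOR load, compound 10 min, stimulate, read fluorescence.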

[20] = qHTS assay for small molecule agonists of the antioxidant response element (ARE) signaling pathway (AID 651741; active = well fitted activation curve with a large enough effect in the signal ratio; the % refers to the signal ratio; also: potency is read from the fitted curve at half-maximal effect)
How it was run: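 Reporter: beta-lactamase under ARE, stably in HepG2. Exposure: 16 h, 37 C, compounds delivered in DMSO by pin tool after 5 h cell preincubation. Readout: FRET substrate fluorescence after 2 h at RT.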

[21] = qHTS assay for small molecule activators of the p53 signaling pathway (AID 651743; active = well fitted activation curve with a large enough effect in the signal ratio, not every such curve was filed as active; the % refers to the signal ratio; also: potency is read from the fitted curve at half-maximal effect); details: HCT-116 p53RE-bla, beta-lactamase FRET ratio, 16 h; activation: stronger effect = higher value
How it was run: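 Agonist-mode quantitative HTS in HCT-116 cells carrying a p53-response-element beta-lactamase reporter; 16 h compound treatment at 37 C, then FRET substrate loading for 2 h at room temperature and fluorescence read.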

[22] = qHTS assay for small molecule disruptors of the mitochondrial membrane potential - 1 hr assay (AID 651754; calls by dose curve; also: potency is read from the fitted curve at half-maximal effect; nearly all actives have a fitted effect of over 35% in size)
How it was run: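 Mitochondrial potential in living HepG2 cells after 1 hr compound treatment at 37C was read with Mito-MPS dye added for a further 30 min. Red aggregate and green monomer fluorescence were measured; loss of potential leaves dye as cytoplasmic monomers.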

[23] = qHTS assay for small molecule disruptors of the mitochondrial membrane potential - 5 hr assay (AID 651755; calls by dose curve; also: potency is read from the fitted curve at half-maximal effect; nearly all actives have a fitted effect of over 40% in size)
How it was run: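 Seed HepG2 overnight, add compound, incubate 5 hr at 37C and 5% CO2, stain 30 min with Mito-MPS, then measure monomer (490/535 nm) and aggregate (540/590 nm) fluorescence.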

[24] = qHTS assay to identify small molecules that stimulate interleukin-8 (IL-8) secretion (AID 651758; active = well fitted activation curve with a large enough effect in the signal ratio; the % refers to the signal ratio; also: potency is read from the fitted curve at half-maximal effect)
How it was run: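 Quantitative HTS in THP-1 monocytic cells at 2000 cells per well, with 16 hrs compound incubation at 37 C. IL-8 in the medium was then quantified by HTRF immunoassay, read after 1-3 hrs at room temperature.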

[25] = qHTS assay for environmental chemicals that activate the Aryl hydrocarbon Receptor (AhR) signaling pathway (AID 651777); details: 1A2-DRE human hepatoma cells, luciferase, 24 h; activation: stronger effect = higher value; also: potency is read from the fitted curve at half-maximal effect; nearly all actives have a fitted effect of over 15% in size
How it was run: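 1A2-DRE human hepatoma reporter line; 1,200 cells/well; cmpd or DMSO 24 h, 37 C/5% CO2; One-Glo 30 min RT; luciferase lum.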

[26] = target: Nuclear receptor ROR-gamma (Homo sapiens) (UniProt P51449); assay: qHTS assay for small molecule antagonists of the retinoid-related orphan receptor gamma (ROR-gamma) signaling pathway (AID 651802)
How it was run: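 Luminescence (One-Glo, 30 min RT) measured 16 h after compound addition and doxycycline induction at 37C. Reporter: RORE-luciferase under TET-inducible ROR-gamma in CHO cells.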

[27] = target: Arylsulfatase A (Homo sapiens) (UniProt P15289); assay: qHTS screen for enhancers of Arylsulfatase A (ASA1): LOPAC Validation Assay (AID 720538)
How it was run: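 MLD patient fibroblasts (SV40, ASA-I179S), 1536-well; adhere 6 hrs; cpd 48h, 37 degree C, 5% CO2; pNCS 0.5mM final in lysis buffer, 14h RT; stop 1N NaOH final; fluor. Ex525/Em598.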

[28] = qHTS profiling of the MIPE4 collection as inhibitors of Plasmodium falciparum (3D7) proliferation (AID 743344; call rule not given here); details: P. falciparum 3D7 in erythrocytes, SYBR Green DNA fluorescence, 72 h; at 28.5 µM (top of the series) unless noted
How it was run: (§1)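 Parasite DNA was quantified by SYBR Green I fluorescence (ex 485, em 535 nm) after overnight lysis in saponin/Triton buffer at room temperature. Cultures at 0.3% parasitemia and 2.5% hematocrit were first exposed to compound for 72 h at 37 C; signals were normalised to artemisinin (0.29 uM) and vehicle wells.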

[29] = qHTS profiling of the MIPE4 collection as inhibitors of Plasmodium falciparum (DD2) proliferation (AID 743345; call rule not given here); details: P. falciparum Dd2 in erythrocytes, SYBR Green DNA, 72 h; at 28.5 µM (top of the series) unless noted
How it was run: as §1

[30] = qHTS for Inhibitors of the Functional Ribonucleoprotein Complex (vRNP) of Lassa (LASV) Arenavirus: LASV Primary Screen - GLuc reporter signal (AID 1347082; calls by dose curve; tested in HEK293 reporter line; also: nearly all actives have a fitted effect of over 60% in size)
[31] = qHTS for Inhibitors of the Functional Ribonucleoprotein Complex (vRNP) of Lassa (LASV) Arenavirus: Viability assay - alamar blue signal for LASV Primary Screen (AID 1347083; calls by dose curve; tested in HEK293 reporter line; also: nearly all actives have a fitted effect of over 80% in size)
[32] = qHTS for Inhibitors of the Functional Ribonucleoprotein Complex (vRNP) of Lymphocytic Choriomeningitis Arenaviruses (LCMV): Viability assay - alamar blue signal for LCMV Primary Screen (AID 1347085; calls by dose curve; tested in HEK293 reporter line; also: nearly all actives have a fitted effect of over 80% in size)
[33] = target: Nucleoprotein (Lymphocytic choriomeningitis virus (strain Armstrong)) (UniProt P09992); assay: qHTS for Inhibitors of the Functional Ribonucleoprotein Complex (vRNP) of Lymphocytic Choriomeningitis Arenaviruses (LCMV): LCMV Primary Screen - GLuc reporter signal (AID 1347086; calls by dose curve; also: nearly all actives have a fitted effect of over 70% in size)
Chain of Nucleoprotein (Lymphocytic choriomeningitis virus (strain Armstrong)) (P09992 whole entry, looked up): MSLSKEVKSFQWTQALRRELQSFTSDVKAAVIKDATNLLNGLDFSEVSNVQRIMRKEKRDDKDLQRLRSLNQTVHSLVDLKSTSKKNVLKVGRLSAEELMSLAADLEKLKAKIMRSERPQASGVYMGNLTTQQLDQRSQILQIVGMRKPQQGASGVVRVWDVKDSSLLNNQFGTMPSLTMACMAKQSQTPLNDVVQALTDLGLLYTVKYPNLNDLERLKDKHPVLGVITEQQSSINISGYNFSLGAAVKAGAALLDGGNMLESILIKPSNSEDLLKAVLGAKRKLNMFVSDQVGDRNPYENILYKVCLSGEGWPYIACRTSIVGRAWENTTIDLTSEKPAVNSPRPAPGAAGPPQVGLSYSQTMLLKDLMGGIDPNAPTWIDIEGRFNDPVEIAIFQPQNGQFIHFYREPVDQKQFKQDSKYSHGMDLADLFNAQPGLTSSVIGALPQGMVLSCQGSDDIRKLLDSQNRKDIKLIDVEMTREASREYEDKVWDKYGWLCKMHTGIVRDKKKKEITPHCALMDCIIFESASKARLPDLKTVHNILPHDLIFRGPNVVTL

[34] = Cytotoxicity counterscreen for inhibitors of SARS-CoV-2 cell entry (AID 1645845; calls by dose curve; also: nearly all actives have a fitted effect of over 50% in size)
How it was run: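 After a 15 min room-temperature ATPLite 1step step, luminescence reflected ATP remaining in HEK293-ACE2 cells exposed to compound for 1 h plus 48 h at 37 C, with percent activity set by cell and no-cell controls.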

[35] = Primary qHTS to identify inhibitors of SARS-CoV-2 cell entry (AID 1645846; calls by dose curve; also: nearly all actives have a fitted effect of over 45% in size); details: activity change, negative = inhibition: at 57.1 µM (top of the series) unless noted
How it was run: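 Inhibition of spike-mediated entry was scored in human ACE2-transfected Expi293F cells. Particles were MLV-pseudotyped with Wuhan-Hu-1 S carrying a 19-aa C-terminal deletion; signal was luciferase after two days, scaled between spike PP and fusion-protein-free PP.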

CRL-7250 = normal cell line; assay: qHTS assay to identify novel small-molecules to repurpose for Merkel cell carcinoma treatment (AID 1296009); details: MCC and control cell lines, CellTiter-Glo viability, 72 h; series mostly up to 92 µM; also: nearly all actives have a fitted effect of over 60% in size
How it was run: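 Viability readout: ATP luminescence (CellTiter-Glo) after 72 hr drug exposure at 37 degree celsius. Dose-response format was 8 points for NPC and 11 points for MIPE; data normalized to in-plate controls.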

Cc1cc(O)c2c(c1)C(=O)c1cc(O)cc(O)c1C2=O
21.4%: max response [17]
90.9%: parasite growth remaining, % of DMSO control (lower = more inhibition) [29]
3.76%: activity change, negative = inhibition [35]
76.8%: parasite growth, % of DMSO control [28]
active: Potency [1] 7.94 µM | Potency [2] 10 µM | Potency [3] 12.6 µM | Potency [4] 7.94 µM | Potency [5] 12.6 µM | Potency [8] 35.5 µM | Potency [9] 28.2 µM | Potency [10] 11.2 µM | Potency [11] 14.1 µM | Potency [13] 23.8 µM | Potency [14] 10.6 µM | Potency [15] 22.4 µM | Potency [20] 9.69 µM and 18.8 µM | Potency [21] 15.8 µM and 22.4 µM | Potency [22] 2.98 µM | Potency [23] 3.76 µM | Potency [24] 66.8 µM | Potency [25] 44.7 µM | Potency [26] 42.2 µM
inactive: outcome [6] | outcome [7] | Potency [12] | outcome [16] | outcome [18] | Potency [19] | Potency [27] | Potency [30] | Potency [31] | Potency [32] | Potency [33] | Potency [34] | Potency (CRL-7250)

CC(Cc1ccc(O)c(O)c1)(NN)C(=O)O (stereo not drawn)
-34.1%: activity change, negative = inhibition [35]
inactive: Potency [30] | Potency [31] | Potency [32] | Potency [33] | Potency [34] | Potency (CRL-7250)
